Results on 18 molecules are retold here after PubChem BioAssay (NCATS).

Results filed as inconclusive are left out. Values without a mark were called inactive. Calls of active or inactive are those of the source. Calls follow the shape of the dose curve; as a rule, active = well fitted curve in the direction sought with a large enough effect; inconclusive = small, poorly fitted or top-dose-only effect, or another doubt; inactive = no such curve, though single readings can be large; an effect the other way counts as inactive or inconclusive.

For assay [1], the system named is CAOV3. Nature of the assay: Primary qHTS to identify gynecologic anti-cancer compounds using libraries of approved drugs and bioactive compounds (AID 1345084). Also: nearly all actives have a fitted effect of over 55% in size. The following applies: Gynecologic cancer cell panel viability, ATPlite luminescence, 48 h; series mostly up to 57.5 µM. The gist of the method:
(§1)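 ATP-based viability (ATPlite), 1,000 cells/well, 16 h pre-incubation, 48 h compound at 37 C, 5% CO2, 15 min RT before read.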

The subject of assay [2] is CASKI. Described as above. The following applies: Gynecologic cancer cell panel viability, ATPlite luminescence, 48 h; series mostly up to 57.5 µM. The gist of the method:
as §1

The subject of assay [3] is Es-2. Described as above. The following applies: Gynecologic cancer cell panel viability, ATPlite luminescence, 48 h; series mostly up to 57.5 µM. The method in brief:
as §1

Assay [4] deals with HeLa. The assay is described as above. The note with it: Gynecologic cancer cell panel viability, ATPlite luminescence, 48 h; series mostly up to 57.5 µM. The gist of the method:
as §1
In general terms: In ATP-based viability assays light output follows the ATP content of the culture.

The subject of assay [5] is Hek293T. The description is as above. The note with it: Gynecologic cancer cell panel viability, ATPlite luminescence, 48 h, control line for the selectivity index; series mostly up to 57.5 µM. The gist of the method: as §1
Assay [6] concerns OV90. The assay is described as above. The following applies: Gynecologic cancer cell panel viability, ATPlite luminescence, 48 h; series mostly up to 57.5 µM. The method in brief: as §1
The subject of assay [7] is Tov-21-G. The description is as above. The note with it: Gynecologic cancer cell panel viability, ATPlite luminescence, 48 h; series mostly up to 57.5 µM. The gist of the method: as §1
Assay [8] deals with Tov112D. The description is as above. The following applies: Gynecologic cancer cell panel viability, ATPlite luminescence, 48 h; series mostly up to 57.5 µM. The method in brief:
as §1

The test system of assay [9] is C33A. The description is as above. The note with it: Gynecologic cancer cell panel viability, ATPlite luminescence, 48 h; series mostly up to 57.5 µM. The method in brief:
as §1

The test system of assay [10] is SKOV3. Described as above. The note with it: Gynecologic cancer cell panel viability, ATPlite luminescence, 48 h; series mostly up to 57.5 µM. The gist of the method: as §1
Assay [11] has as its system PA-1. The description is as above. The following applies: Gynecologic cancer cell panel viability, ATPlite luminescence, 48 h; series mostly up to 57.5 µM. The method in brief: as §1
Assay [12] relates to JEG-3. Described as above. The note with it: Gynecologic cancer cell panel viability, ATPlite luminescence, 48 h; series mostly up to 57.5 µM. The method in brief: as §1
Assay [13] can be described thus: qHTS assay to identify inhibitors of the type 1 interferon - major histocompatibility complex class I in skeletal muscle: Counter screen cell viability and HiBit confirmation (AID 1347412). Also: nearly all actives have a fitted effect of over 60% in size. The note with it: iHSKM muscle cells + IFN-b, HiBiT or CellTiter-Glo, 24 h. The gist of the method: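 Luminescence read-out: Nano-Glo HiBiT lytic signal from C-terminally HiBiT-tagged HLA-B in CRISPR-edited human myoblasts, plus CellTiter Glo ATP as viability counter screen. IFN-beta 4.0 ng/ml; 24 hrs treatment at 37 C, 5% CO2.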
Background: qHTS replaces the single test concentration by a dilution series.
% is scaled to controls: 0 for no effect and ±100 for the full control effect; potency is read from the fitted curve at half-maximal effect.

Take `Cc1ccc(C(=O)Nc2noc3ccccc23)cc1`: the Potency is 15.8 µM (active) in assay [1]; 22.4 µM (active) in assay [2]; 15.8 µM (active) in [3]; 22.4 µM (active) in assay [4]; 15.8 µM (active) in assay [5]; 11.2 µM (active) in assay [6]. In addition, the Potency in assay [7] and in assay [8] was 28.2 µM (active) in each case.

For the molecule `C[C@@H]1O[C@@H](O[C@H]2[C@H](O[C@H]3[C@H](O[C@H]4CC[C@@]5(C)C(CC[C@]6(C)C5CC=C5[C@@H]7CC(C)(C)CC[C@]7(C(=O)O[C@@H]7O[C@H](CO)[C@@H](O[C@@H]8O[C@@H](C)[C@H](O)[C@@H](O)[C@H]8O)[C@H](O)[C@H]7O)CC[C@]56C)C4(C)C)OC[C@H](O)[C@@H]3O)O[C@H](CO)[C@@H](O)[C@@H]2O)[C@H](O)[C@H](O)[C@H]1O` (stereo partly specified), the activity change, negative = cytotoxicity in assay [9] was -22.7% [at 6.55 µM]; in assay [3] it was -47.2% [at 6.55 µM]; in [6] it was -0.139% [at 6.55 µM].

For the molecule `CC(=O)OC1C(=O)C2(C)C(O)CC3OCC3(OC(C)=O)C2C(OC(=O)c2ccccc2)C2(O)CC(OC(=O)C(O)C(NC(=O)c3ccccc3)c3ccccc3)C(C)=C1C2(C)C` (stereo unspecified), the Potency entry in assay [9], in assay [5], in [6] and in assay [8] was “inactive” throughout. In assay [3], the Potency was 0.316 µM (active).

As to `COc1cc(N2CCC(N3CCN(C)CC3)CC2)ccc1Nc1ncc(Cl)c(-c2c[nH]c3ccccc23)n1`, the Potency is 11.2 µM (active) in [1]; 8.91 µM (active) in assay [2]; 8.91 µM (active) in [4]; 15.8 µM (active) in assay [6]; 3.98 µM (active) in assay [10]; 8.91 µM (active) in assay [7]. In assay [8], the Potency is 20 µM (active). For the same molecule, the Potency result in assay [3] was “inactive”.

On to `CC1(C)CC[C@]23CO[C@@]4(CCC5[C@@]6(C)CC[C@H](O[C@@H]7OC[C@H](O[C@@H]8O[C@H](CO)[C@@H](O)[C@H](O)[C@H]8O)[C@H](O)[C@H]7O[C@@H]7O[C@H](CO)[C@@H](O[C@@H]8O[C@H](CO)[C@@H](O)[C@H](O)[C@H]8O)[C@H](O)[C@H]7O)[C@@](C)(CO)C6CC[C@@]5(C)[C@]4(C)C[C@H]2OC2OCC(O)C(O)C2O)C3C1` (stereo partly specified), for which the figures for the activity change, negative = cytotoxicity in assay [9] and in [4] were -28.5% [at 6.55 µM] and -27.3% [at 6.55 µM], respectively.

As to `Cc1nc(Nc2n[nH]c3c2CN(C(=O)NC(CN(C)C)c2ccccc2)C3(C)C)c2sccc2n1` (stereo unspecified), the Potency in assay [1] was 1.41 µM (active); in assay [2], 3.98 µM (active); in assay [3] it was 7.94 µM (active); in [4] it was 10 µM (active); in assay [5], 7.94 µM (active); in assay [6] it was 3.16 µM (active). Besides, the values for the Potency in assay [11] and in assay [8] were 0.316 µM (active) and 6.31 µM (active), respectively.

Take `O=S(=O)(c1ccccc1)c1cnc2c(N3CCNCC3)cccc2c1`: the Potency result in assay [1], in assay [2], in assay [3], in assay [4], in assay [5] and in [11] was “inactive” throughout. In [7], the Potency result was “inactive”.

For `COc1ccc(C(=O)Nc2ncc(-c3ccc(C(=O)O)cc3)s2)cc1`, the Potency in assay [1] was 6.31 µM (active); in assay [2] it was 17.8 µM (active); in [3] it was 31.6 µM (active); in assay [4] it was 7.08 µM (active); in [12], 15.8 µM (active); in assay [6], 10 µM (active). Also, the Potency in assay [7] and in [8] was 14.1 µM (active) throughout.

As for `CN1CCN(c2ccc(C(=O)Nc3n[nH]c4ccc(Cc5cc(F)cc(F)c5)cc34)c(NC3CCOCC3)c2)CC1`, the Potency result in assay [9], in [3], in [5], in assay [12], in [7] and in assay [8] was “inactive” in each case. Moreover, the Potency is 17.6 µM (active) in assay [13] (HiBiT) and 27.9 µM (active) in [13] (Viability).

For `CN1CCC(Nc2nc(Nc3ccc(Oc4ccccc4)cc3)c3c(=O)[nH]cc(Br)c3n2)CC1`, the Potency result in [9], in assay [5], in assay [12], in [6], in [7] and in assay [8] was “inactive” in each case.

As for `CCC1C(=O)OC23C=C[C@@H]4C(C(=O)O)=CO[C@H](O[C@@H]12)[C@@H]43` (stereo partly specified), the Potency result in assay [1], in [2], in assay [3], in assay [4], in assay [5] and in assay [12] was “inactive” throughout. Also, the Potency entry in assay [6], in assay [11] and in [10] was “inactive” in each case.

On to `CC(=O)NCC(=O)N1C2CCC1c1cc(Nc3ncc(C(F)(F)F)c(NC4CCC4)n3)ccc12` (stereo unspecified), for which the Potency entry in assay [9] and in assay [12] was “inactive” each time. The figures for the Potency in [3], in assay [5] and in [7] were 14.1 µM (active), 3.98 µM (active) and 8.91 µM (active), respectively.

As for `Nc1ccc(/C=C/C(=O)NCc2cc3cc(-c4ccc(C(=O)N5CCC(F)(F)CC5)cc4)cc(-c4ccc(F)cc4)c3o2)cn1`, the Potency is 7.08 µM (active) in [9]; 4.47 µM (active) in assay [4]; 3.98 µM (active) in assay [5]; 1.58 µM (active) in [12]; 3.55 µM (active) in assay [6]; 1.41 µM (active) in assay [11]. Also, the Potency in [10] is 1.78 µM (active); in assay [7] it was 3.16 µM (active).

Turning to `CC[C@]1(O)CC2CN(CCc3c([nH]c4ccccc34)[C@@](C(=O)OC)(c3cc4c(cc3OC)N(C=O)[C@H]3[C@@](O)(C(=O)OC)[C@H](OC(C)=O)[C@]5(CC)C=CCN6CC[C@]43[C@@H]65)C2)C1` (stereo partly specified), in assay [1], the Potency result is “inactive”. Besides, the Potency was 0.0891 µM (active) in assay [2]; 0.447 µM (active) in [3]; 0.282 µM (active) in [4]; 1.78 µM (active) in assay [6]; 0.126 µM (active) in assay [11]; 0.126 µM (active) in assay [7]. In assay [8], the Potency is 0.158 µM (active).

In the case of `COc1ccc(F)cc1-c1cc(NC(=O)[C@@H]2CCCNC2)ncc1Cl`, the Potency result in assay [1] and in [12] was “inactive” in each case. Moreover, the Potency in assay [2] is 0.891 µM (active); in [3] it was 0.794 µM (active); in assay [4], 0.708 µM (active); in assay [5], 0.398 µM (active); in assay [11] it was 0.355 µM (active); in assay [8], 0.708 µM (active).

On to `O=C1N=C(N2CCOCC2)CN1c1ccc(Cl)cc1`, for which the Potency entry in assay [1], in assay [2], in [3], in assay [4], in [5] and in assay [12] was “inactive” throughout. Moreover, the Potency entry in assay [6], in [11], in assay [10], in assay [7] and in [8] was “inactive” each time.

Regarding `CC(C)c1cc(CNc2nc(Nc3cc(C4CC4)[nH]n3)cc(N3CCN(C)CC3)n2)on1`, the Potency in assay [1] is 0.282 µM (active); in assay [2] it was 2.82 µM (active); in [3] it was 7.94 µM (active); in assay [4] it was 0.251 µM (active); in assay [5], 2 µM (active); in [6], 3.16 µM (active). For the same molecule, the Potency in assay [11] was 0.398 µM (active); in assay [10], 1 µM (active); in [8] it was 5.01 µM (active); in [13] (HiBiT), 1.98 µM (active). Moreover, the activity change, negative = inhibition in assay [13] (Viability, at 45.9 µM (top of the series)) was 6.65%.

On to `O=S(=O)(NCC1CC1)c1ccc(Nc2nccc(N3CCCc4cc(O)ccc43)n2)cc1`, for which the Potency is 31.6 µM (active) in assay [9] and 10 µM (active) in assay [11]. In addition, the Potency entry in [6] was “inactive”.
